Drawing on PubChem BioAssay (NCI), this text covers growth for 40 compounds.

The structures appear in SMILES notation. The panel holds about 83,000 compounds, 20% with a hit somewhere; the sample as a whole holds those more often.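 Percent growth is the endpoint: 0 to 100 indicates growth inhibition (40 means 60% inhibition), 0 means no net growth, and negative values indicate cell death.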 Unmarked numbers belong to inactive results. Active and inactive are the calls of the source.

The experiment deals with BT-549 breast. The experiment is described as follows: NCI-60 one-dose screen, 48 h (100 = growth as untreated, 0 = no growth, -100 = all killed). The conditions noted are these: 10 µM unless noted. Here is the method: Growth inhibition of the BT-549 human tumor cell line is measured as a screen for anti-cancer activity. Cells are grown in 96 well plates and exposed to the test compound for 48 hours. Compounds are tested at a single concentration, which is 10^-5 M for most compounds. The reported endpoint is percent growth (GI% or GIPRCNT), where numbers from 0 - 100% represent growth inhibition, and numbers from -100% - 0 represent cell death. For example, a value of 40 represents 60% growth inhibition. A value of 0 means no net growth occurred over the course of the experiment. A value of -40 indicates 40% of cells at the beginning of the experiment died by the end of the experiment. A value of -100 means all cells are dead at the end of the experiment.
NCI-60 Human Tumor Cell Lines Screen was performed using the standard one-dose NCI protocol, which is described in more detail at https://dtp.cancer.gov/discovery_development/nci-60/default.htm.
Compounds with GIPRCNT values below 10 were considered active. Activity score was based on GIPRCNT using the following formula: […]
Score is 0 for GIPRCNT values of 100 or above, 50 for GIPRCNT values of 0, and 100 for GIPRCNT values of -100.
On to `N=C(N)SCc1cccc2c(CSC(=N)N)cccc12`, for which the growth is 107%.
In the case of `COc1ccc(/C=C/C(=O)c2cc3c(N)c(C(=O)Nc4ccccc4C)sc3nc2C)cc1`, the growth was 29.7%.
As for `O=C(/C=C/c1cccc(Cl)c1)c1cccc(OCCCCOc2cccc(C(=O)/C=C/c3cccc(Cl)c3)c2)c1`, the figure is 92.6%; as for `CN1CCN(Cc2ccc(NC(=O)c3cncc(C#Cc4cnn5ccccc45)c3)cc2C(F)(F)F)CC1`, 41%.
Consider `O=C1NC(=Nc2ccc(O)cc2)S/C1=C\c1cccs1`, for which the growth is 35.8%.
Consider `CCN(CC)CCCC(C)Nc1ccc2cc(OC)ccc2n1` (stereo not given), for which the growth was 107%.
With `Cn1cc(-c2nn3cc(-c4ccccc4)nc3s2)c2ccccc21`, the growth was 78.1%.
In the case of `NS(=O)(=O)c1ccc(N/C=C/C(=O)c2cc3ccccc3oc2=O)cc1`, the growth is 95.5%.
On to `Cc1cc(C)cc(Nc2ccc([N+](=O)[O-])c(NCCN3CCOCC3)n2)c1`, for which the growth was 9.31% (active).
Regarding `C#CCOc1cccc(-c2ncc3cc(NC(=O)CCl)ccc3n2)c1`, the growth was -49.3% (active).
`Cn1c(O)c(C(/C=C/c2ccccc2)=Nc2ccccc2N)c(=O)n(C)c1=O`: the growth was 121%.
Next, `c1ccc2cc(Cn3c[n+](Cc4ccc5ccccc5c4)c4ccccc43)ccc2c1`: -82.7% (active).
For `Cn1cc(/C=C2/C(=O)Nc3ccccc32)c2ccccc21`, the growth was 88.4%.
As for `Cc1nc2sc(C(=O)Nc3ccccc3)c(N)c2cc1C(=O)/C=C/c1ccccc1`, the figure is -7.07% (active); as for `CCOC(=O)c1c(-c2ccc(Cl)cc2)c(C#N)c2c(C#N)c(N)nn2c1N`, 68.5%.
For `COc1ccc(C2C(C#N)=C(N)Oc3c2sc2c(Br)cccc32)cc1` (stereo not given), the growth is 34.4%.
On to `O=C(N/N=C/c1ccc(O)cc1O)c1ccc(Nc2ccnc(C(F)(F)F)c2)cc1`, for which the growth was 41.5%.
Next, `CC(CN)[C@@H]1CC[C@]2(CO)CC[C@]3(C)[C@H](CC[C@@H]4[C@@]5(C)CCC(N)C(C)(C)[C@@H]5CC[C@]43C)[C@@H]12` (stereo not given in full): 44.9%.
As for `O=C(c1ccc(F)c(Cl)c1)N1c2ccccc2Sc2ccccc21`, the growth is 57.6%.
As for `CCCCCCCCn1ccc2cc(NC(=O)Cn3cc(CN4CCC(C)CC4)nn3)ccc21`, the figure is 78.1%.
For `C=CC(C)(O)CC/C=C(\CO)C(=O)OC1C(C)OC(O[C@](C)(C=C)CC/C=C(\CO)C(=O)O[C@H]2C[C@@]3(C(=O)OC4OC(CO)C(O)C(O)C4OC4OC(C)C(OC5OC(CO)C(O)C5O)C(OC5OC(CO)C(O)C(O)C5O)C4O)C(CC2(C)C)C2=CCC4[C@@]5(C)CC[C@H](OC6OC(COC7OC(C)C(O)C(O)C7OC7OCC(O)C(O)C7O)C(O)C(O)C6NC(C)=O)C(C)(C)C5CC[C@@]4(C)[C@]2(C)C[C@H]3O)C(O)C1O` (stereo not given in full), the growth is 104%.
In the case of `CC(=O)c1c(Nc2ccc(F)c(F)c2F)[nH]c2c(F)cc(F)cc2c1=O`, the growth is 2.13% (active).
On to `COc1ccc2cc(Cn3cc[n+](Cc4ccc5ccccc5c4)c3)ccc2c1`, for which the growth is 11.8%.
Turning to `O=C1NC(=C(Cl)Cl)/C(=N/S(=O)(=O)N2CCCCC2)N1`, the growth was 63.6%.
Regarding `COc1ccc(/C=C/C(=O)c2ccc(NC(=O)CSc3nnc(-c4cc(-c5ccccc5)nc5ccccc45)n3-c3ccccc3)cc2)cc1`, the growth is 96.3%.
`CN1C(=O)/C(=C/c2ccc(C(=O)Nc3ncc(Cc4ccc(F)cc4)s3)cc2)SC1=S`: the growth is 54.9%.
Next, `O=C(Nc1ccc(F)cc1)Nc1ccccc1CNc1nc(Nc2ccc(OCCN3CCCC3)cc2)ncc1Cl`: 84.9%; `O=C(CCC(=O)c1nc2ncccc2[nH]1)NN1C(=O)CSC1c1ccc(Cl)cc1` (stereo not given): 120%.
Next, `Cn1cccc1/C=C1\C(=O)Nc2ccccc21`: 89.6%; `CCCCCSB(SCCCCC)c1ccccc1`: 105%.
Next, `CCCCn1sc(=O)n(Cc2ccc(CNC(=O)OCc3ccc4c(Cl)cc(Cl)c(O)c4n3)cc2)c1=O`: 81.4%; `CS(=O)(=O)Cc1cnc(C2OCCO2)s1`: 97.6%.
With `CC(C)=CC(=O)N[C@@H]1CC2CCC3C(CC[C@@]4(C)C3CC[C@@H]4C(C)N(C)C)[C@@]2(C)C[C@@H]1O` (stereo not given in full), the growth is 66.1%.
Take `C/C(=C(/c1ccc(Cl)cc1)c1ccc(OCCCN(C)C)cc1)c1ccc(Cl)cc1`: the growth was 111%.
`Cc1ccccc1OCC(O)COc1ccccc1C`: the growth is 79.4%.
In the case of `C[N+](C)(C/C=C/c1ccccc1)Cc1ccccc1`, the growth is 96.1%.
Consider `O=C1Nc2ccc(F)cc2/C1=C\c1nc(-c2ccccc2F)n2ccccc12`, for which the growth is 102%.
Turning to `N#Cc1nc2c(S(=O)(=O)c3ccccc3)c(N)n(Cc3cccnc3)c2nc1C#N`, the growth was 65.4%.
Next, `O=C(O)C1CN(c2cccc(Cl)c2)N(c2cccc(Cl)c2)C1=O` (stereo not given): 101%.
As to `Cn1cc(-c2nc(-c3c[nH]c4ccncc34)cs2)c2cc(Br)ccc21`, the growth was 84.2%.
